Measurements from PubChem BioAssay (NCI).
This is part of a sample that, as a whole, favours compounds with a hit. Of some 79,000 tested, about 15% had one in any assay. Activity calls are given as the source filed them. No stated cut-off is given here; in the data, active means growth inhibition above about 70%; inactive means the rest.

What was measured:
[1] = NCI Yeast Anticancer Drug Screen. Data for the wt1 strain (AID 149);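 further: 0% = growth of vehicle-treated wt1 cultures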; details: S. cerevisiae wt1 strain (SPY 50644) growth inhibition, stronger effect = higher value
Summary of the method: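 Yeast wt1 strain exposed to compounds; growth inhibition measured relative to vehicle-treated controls.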

[2] = NCI Yeast Anticancer Drug Screen. Data for the mgt1 strain (AID 153); details: S. cerevisiae mgt1 mutant growth inhibition, stronger effect = higher value
Summary of the method: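 In the mgt1 strain, test compounds were added and growth inhibition was determined relative to vehicle-treated controls.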

[3] = NCI Yeast Anticancer Drug Screen. Data for the rad50 strain (AID 155);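 further: 0% = growth of vehicle-only cultures of the same strain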; details: S. cerevisiae rad50 strain growth inhibition, stronger effect = higher value
Summary of the method: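 Yeast carrying a defined DNA repair defect were exposed to test compounds, and growth was compared with vehicle-treated controls to give percent inhibition.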

[4] = NCI Yeast Anticancer Drug Screen. Data for the mec2-1 strain (AID 157); details: S. cerevisiae mec2-1 strain, stronger effect = higher value
Summary of the method: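 Each compound was tested on mec2-1 yeast, a strain altered in DNA damage repair or cell cycle control. Growth inhibition is reported relative to vehicle.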

[5] = NCI Yeast Anticancer Drug Screen. Data for the rad14 strain (AID 159);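 further: 0% = growth of vehicle-treated control cultures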; details: S. cerevisiae rad14 strain growth inhibition, stronger effect = higher value
Summary of the method: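 Yeast cells carrying a defined DNA-repair defect were exposed to compounds, and growth inhibition was calculated relative to vehicle-treated control cultures.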

[6] = NCI Yeast Anticancer Drug Screen. Data for the sgs1 mgt1 strain (AID 161);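 further: 0% = growth of cultures given vehicle only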; details: S. cerevisiae sgs1 mgt1 strain, stronger effect = higher value
Summary of the method: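 Genetically altered yeast, compound exposure, growth inhibition relative to vehicle.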

[7] = NCI Yeast Anticancer Drug Screen. Data for the CLN2oe strain (AID 163);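 further: 0% = growth of vehicle-only control cultures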; details: S. cerevisiae CLN2oe strain, stronger effect = higher value
Summary of the method: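 First, the altered yeast strain was treated with each compound; second, its growth was measured; finally, inhibition was derived by comparison with vehicle controls.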

[8] = NCI Yeast Anticancer Drug Screen. Data for the cln2 rad14 strain (AID 165);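 further: 0% = growth equal to vehicle treated cultures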; details: S. cerevisiae cln2 rad14 strain, stronger effect = higher value
Summary of the method: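 Test compounds were added to cln2 rad14 yeast cultures; inhibition of growth was then determined by comparison with vehicle treatment.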

[9] = NCI Yeast Anticancer Drug Screen. Data for the bub3 strain (AID 167); details: S. cerevisiae bub3 mutant strain, stronger effect = higher value
Summary of the method: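 Compounds were applied to a genetically altered yeast strain carrying a cell-cycle control defect. Growth inhibition was scored against vehicle-treated controls.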

[10] = NCI Yeast Anticancer Drug Screen. Data for the wt2 strain (AID 169);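 further: 0% = growth of vehicle-treated yeast cultures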; details: S. cerevisiae wt2 strain growth inhibition, stronger effect = higher value
Summary of the method: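 The panel's yeast strains carry defined changes in DNA repair or cell cycle genes. Each strain is grown with compound, and growth loss is scored relative to vehicle.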

[11] = NCI Yeast Anticancer Drug Screen. Data for the mlh1 strain (AID 171);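 further: 0% = growth of vehicle-treated control cultures of the same strain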; details: S. cerevisiae mlh1 strain growth inhibition, stronger effect = higher value
Summary of the method: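 Inhibition values reflect reduced yeast growth in the presence of compound, referenced to vehicle controls, using a strain chosen for its alteration in DNA repair or cell cycle control.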

[12] = NCI Yeast Anticancer Drug Screen. Data for the sgs1 strain (AID 173);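 further: 0% = growth of vehicle-only control cultures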; details: S. cerevisiae sgs1 mutant, stronger effect = higher value
Summary of the method: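 Vehicle-treated cultures served as reference for growth inhibition of a yeast strain altered in DNA damage repair or cell cycle control after compound exposure.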

[13] = NCI Yeast Anticancer Drug Screen. Data for the mlh1 rad18 strain (AID 175); details: S. cerevisiae mlh1 rad18 strain growth inhibition, stronger effect = higher value
Summary of the method: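 Inhibition values reflect reduced growth of mutant yeast versus vehicle-treated controls following compound exposure; the mutations affect DNA damage repair.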

[14] = NCI Yeast Anticancer Drug Screen. Data for the rad50EPP+ strain (AID 151);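 further: 0% = growth of vehicle-treated control cultures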; details: S. cerevisiae rad50 mutant strain, stronger effect = higher value
Summary of the method: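 Genetically defined yeast (rad50EPP+, DNA damage repair alteration) is grown with compound, and inhibition of growth is expressed relative to vehicle-treated controls.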

[15] = NCI Yeast Anticancer Drug Screen. Data for the rad18 strain (AID 177); details: S. cerevisiae rad18 mutant growth inhibition, stronger effect = higher value
Summary of the method: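 Steps: expose repair-mutant yeast to compound; measure growth; express as inhibition relative to vehicle control.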

[16] = at 5.0 µM (retest, dose inferred, filed as 0.5)
[17] = at 50.0 µM (retest, dose inferred, filed as 5.0)

Measured: growth inhibition

O=C(CCCN1CCC2(CC1)OC(=O)N(c1ccccc1)C2=O)c1ccccc1
active: [2]; at 100.0 µM 74% | [3]; at 50.0 µM 83.9% | [5]; at 11.0 µM 74% | [5]; at 33.0 µM 79% | [5]; at 100.0 µM 90% | [6]; at 50.0 µM 85.9% | [7]; at 11.0 µM 72% | [7]; at 33.0 µM 71% | [7]; at 100.0 µM 76% | [8]; [17] 85% | [9]; at 50.0 µM 79.4% | [11]; at 11.0 µM 71% | [11]; at 33.0 µM 70% | [11]; at 100.0 µM 73% | [12]; at 11.0 µM 71% | [12]; at 33.0 µM 72% | [12]; at 100.0 µM 75% | [13]; [17] 78% | [13]; at 50.0 µM 72.9%
inactive: [1]; at 1.2 µM 43% | [1]; at 3.7 µM 45% | [1]; at 11.0 µM 53% | [1]; at 33.0 µM 52% | [1]; at 100.0 µM 63% | [2]; at 1.2 µM 29% | [2]; at 3.7 µM 44% | [2]; at 11.0 µM 56% | [2]; at 33.0 µM 65% | [3]; at 1.2 µM 31% | [3]; at 3.7 µM 50% | [3]; [16] 31% | [3]; at 11.0 µM 60% | [3]; at 33.0 µM 65% | [3]; [17] 64% | [3]; at 100.0 µM 67% | [4]; at 1.2 µM 44% | [4]; at 3.7 µM 45% | [4]; [16] 37% | [4]; at 11.0 µM 60% | [4]; at 33.0 µM 61% | [4]; [17] 60% | [4]; at 50.0 µM 47.2% | [4]; at 100.0 µM 59% | [5]; at 1.2 µM 53% | [5]; at 3.7 µM 63% | [6]; [16] 48% | [6]; [17] 69% | [7]; at 1.2 µM 45% | [7]; at 3.7 µM 63% | [8]; [16] 64% | [8]; at 50.0 µM 65% | [9]; at 1.2 µM 20% | [9]; at 3.7 µM 29% | [9]; [16] 53% | [9]; at 11.0 µM 35% | [9]; at 33.0 µM 38% | [9]; [17] 67% | [9]; at 100.0 µM 50% | [10]; at 1.2 µM 7% | [10]; at 3.7 µM 24% | [10]; at 11.0 µM 32% | [10]; at 33.0 µM 38% | [10]; at 100.0 µM 40% | [11]; at 1.2 µM 35% | [11]; at 3.7 µM 66% | [12]; at 1.2 µM 53% | [12]; at 3.7 µM 67% | [13]; [16] 23%

Cc1ccc(Nc2n[nH]c(=S)s2)cc1C
inactive: [1]; at 1.2 µM -23% | [1]; at 3.7 µM -22% | [1]; at 11.0 µM -19% | [1]; at 33.0 µM 1% | [14]; at 1.2 µM -7% | [14]; at 3.7 µM -5% | [14]; at 11.0 µM -21% | [14]; at 33.0 µM -9% | [14]; at 100.0 µM 48% | [3]; at 1.2 µM 14% | [3]; at 3.7 µM 17% | [3]; at 11.0 µM 21% | [3]; at 33.0 µM 54% | [4]; at 1.2 µM 1% | [4]; at 3.7 µM 0% | [4]; at 11.0 µM 10% | [4]; at 33.0 µM 11% | [4]; at 50.0 µM 67.7% | [6]; [16] 5% | [7]; at 1.2 µM 3% | [7]; at 3.7 µM -8% | [7]; at 11.0 µM -5% | [7]; at 33.0 µM -10% | [8]; [16] 65% | [9]; at 1.2 µM 6% | [9]; at 3.7 µM 12% | [9]; [16] 38% | [9]; at 11.0 µM 18% | [9]; at 33.0 µM 36% | [11]; at 1.2 µM -34% | [11]; at 3.7 µM -21% | [11]; at 11.0 µM -15% | [11]; at 33.0 µM 28% | [12]; at 1.2 µM -28% | [12]; at 3.7 µM -35% | [12]; at 11.0 µM -28% | [12]; at 33.0 µM 28% | [13]; at 50.0 µM 69.7% | [15]; at 1.2 µM 1% | [15]; at 3.7 µM -1% | [15]; at 11.0 µM 12% | [15]; at 33.0 µM 67%
active: [1]; at 100.0 µM 81% | [3]; [16] 93% | [3]; [17] 94% | [3]; at 50.0 µM 78.8% | [3]; at 100.0 µM 84% | [4]; [16] 96% | [4]; [17] 95% | [4]; at 100.0 µM 79% | [6]; [17] 90% | [7]; at 100.0 µM 76% | [8]; [17] 92% | [9]; [17] 91% | [9]; at 100.0 µM 80% | [11]; at 100.0 µM 83% | [12]; at 100.0 µM 77% | [13]; [16] 99% | [13]; [17] 99% | [15]; at 100.0 µM 87%
